Test results reported in PubChem BioAssay (EPA / NIEHS).
Active and inactive are the calls of the source. The calls were made as follows: active = hit-call score of the fitted dose curve at least 0.9, where 1 is the maximum; inactive = score below 0.9.

test: CCTE_Harrill_HTTr_Viability_MCF7: CCTE's 6-hour Cell Viability Assessment for the High-Throughput Transcriptomics (HTTr) Platform, in MCF-7 cells cultured in DMEM + 10% fetal bovine serum, Harrill Lab (AID 2284010)
Method in brief: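 PI exclusion, high-content imaging; 8-pt dilution series, 6 h exposure; bidirectional fit vs DMSO (neg. ctrl/baseline); gain of signal = loss of membrane integrity.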

Row | Compound | outcome | AC50
1 | CC1(C)CCC(Cc2ccc(Cl)cc2)C1(O)Cn1cncn1 (stereo not given) | inactive | 
2 | COc1ccc(C=O)cc1 | inactive | 
3 | P.[In] | inactive | 
4 | [O-][Cl+2]([O-])O | inactive | 
5 | N#CCCO | inactive | 
6 | O=C(Cc1ccccc1)c1ccccc1 | inactive | 
7 | C[C@]12CC[C@H](O)CC1=CC[C@@H]1[C@@H]2CC[C@]2(C)C(=O)CC[C@@H]12 | inactive | 
8 | CCCCCCCCC(=O)NCc1ccc(O)c(OC)c1 | inactive | 
9 | O=c1[nH]c(=O)[nH]c(=O)[nH]1 | inactive | 
10 | COc1ccc(C(O)(c2cncnc2)C2CC2)cc1 (stereo not given) | inactive | 
11 | Oc1c(I)cc(I)cc1I | inactive | 
12 | CC(Br)C(=O)O (stereo not given) | inactive | 
13 | Nc1ccc(N=Nc2ccc(-c3ccc(N=Nc4c(S(=O)(=O)O)cc5cc(S(=O)(=O)O)c(N=Nc6ccccc6)c(O)c5c4N)cc3)cc2)c(N)c1 | inactive | 
14 | CCOP(=S)(OCC)Oc1ccc(S(C)=O)cc1 (stereo not given) | inactive | 
15 | O=C(O)C(F)(F)C(F)(F)C(F)(F)C(F)(F)C(F)(F)C(F)(F)F | inactive | 
16 | O=S(=O)(c1ccc(Cl)cc1)c1ccc(Cl)cc1 | inactive | 
17 | C[C@H]1CCCC(=O)CCC/C=C/c2cc(O)cc(O)c2C(=O)O1 | inactive | 
18 | ClC(Cl)=C(Cl)C(Cl)=C(Cl)Cl | inactive | 

Row | Compound | outcome | AC50
19 | CC1(C)Cc2cccc(O)c2O1 | inactive | 
20 | O=C(OC1CCCCC1)c1ccccc1C(=O)OC1CCCCC1 | inactive | 
21 | CC(C)c1cccc(C(C)C)c1O | inactive | 
22 | C[C@H]1O[C@@H](O[C@H]2[C@@H](O)C[C@H](O[C@H]3[C@@H](O)C[C@H](O[C@H]4CC[C@@]5(C)[C@H](CC[C@@H]6[C@@H]5CC[C@]5(C)[C@@H](C7=CC(=O)OC7)CC[C@]65O)C4)O[C@@H]3C)O[C@@H]2C)C[C@H](O)[C@@H]1O | inactive | 
23 | CC(C)C1CCC(Cc2ccc(Cl)cc2)C1(O)Cn1cncn1 (stereo not given) | inactive | 
24 | Nc1ccc(-c2ccc(N)c(Cl)c2)cc1Cl | inactive | 
25 | C=CC#N | inactive | 
26 | Oc1cccc2cccnc12 | inactive | 
27 | Clc1ccc(COC(Cn2ccnc2)c2ccc(Cl)cc2Cl)cc1 (stereo not given) | inactive | 
28 | Oc1ccc(-c2ccccc2)cc1 | inactive | 
29 | Cc1ccc(N)cc1Cl | inactive | 
30 | ClC1=C(Cl)[C@]2(Cl)[C@H]3[C@H]([C@H]4C=C[C@H]3C4)[C@@]1(Cl)C2(Cl)Cl | inactive | 
31 | COc1cc2c(cc1OC)[C@@]13CCN4CC5=CCO[C@H]6CC(=O)N2[C@H]1[C@H]6[C@H]5C[C@H]43 | inactive | 
32 | Nc1cccc2ccccc12 |  | 37.4 µM (active)
33 | COc1ccc(C=O)cc1OC | inactive | 
34 | CC(C)OC(=O)Nc1ccccc1 | inactive | 
35 | CCCCOCCOC(C)=O | inactive | 

test: CCTE_Harrill_HTTr_Apoptosis_MCF7: CCTE's 6-hour Apoptosis Assessment for the High-Throughput Transcriptomics (HTTr) Platform, in MCF-7 cells cultured in DMEM + 10% fetal bovine serum, Harrill Lab (AID 2284011)
Method in brief: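 Read-out: CellEvent Caspase 3/7 Green signal by high content imaging, gain-of-signal indicating apoptosis. MCF-7 cells, DMEM + 10% FBS, eight-point dilution series, 6 h exposure. Curves fitted bidirectionally relative to DMSO negative control.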

Row | Compound | outcome
36 | CC1(C)CCC(Cc2ccc(Cl)cc2)C1(O)Cn1cncn1 (stereo not given) | inactive
37 | COc1ccc(C=O)cc1 | inactive
38 | P.[In] | inactive
39 | [O-][Cl+2]([O-])O | inactive
40 | N#CCCO | inactive
41 | O=C(Cc1ccccc1)c1ccccc1 | inactive
42 | C[C@]12CC[C@H](O)CC1=CC[C@@H]1[C@@H]2CC[C@]2(C)C(=O)CC[C@@H]12 | inactive
43 | CCCCCCCCC(=O)NCc1ccc(O)c(OC)c1 | inactive
44 | O=c1[nH]c(=O)[nH]c(=O)[nH]1 | inactive
45 | COc1ccc(C(O)(c2cncnc2)C2CC2)cc1 (stereo not given) | inactive
46 | Oc1c(I)cc(I)cc1I | inactive
47 | CC(Br)C(=O)O (stereo not given) | inactive
48 | Nc1ccc(N=Nc2ccc(-c3ccc(N=Nc4c(S(=O)(=O)O)cc5cc(S(=O)(=O)O)c(N=Nc6ccccc6)c(O)c5c4N)cc3)cc2)c(N)c1 | inactive
49 | CCOP(=S)(OCC)Oc1ccc(S(C)=O)cc1 (stereo not given) | inactive
50 | O=C(O)C(F)(F)C(F)(F)C(F)(F)C(F)(F)C(F)(F)C(F)(F)F | inactive
51 | O=S(=O)(c1ccc(Cl)cc1)c1ccc(Cl)cc1 | inactive
52 | C[C@H]1CCCC(=O)CCC/C=C/c2cc(O)cc(O)c2C(=O)O1 | inactive
53 | ClC(Cl)=C(Cl)C(Cl)=C(Cl)Cl | inactive

Row | Compound | outcome
54 | CC1(C)Cc2cccc(O)c2O1 | inactive
55 | O=C(OC1CCCCC1)c1ccccc1C(=O)OC1CCCCC1 | inactive
56 | CC(C)c1cccc(C(C)C)c1O | inactive
57 | C[C@H]1O[C@@H](O[C@H]2[C@@H](O)C[C@H](O[C@H]3[C@@H](O)C[C@H](O[C@H]4CC[C@@]5(C)[C@H](CC[C@@H]6[C@@H]5CC[C@]5(C)[C@@H](C7=CC(=O)OC7)CC[C@]65O)C4)O[C@@H]3C)O[C@@H]2C)C[C@H](O)[C@@H]1O | inactive
58 | CC(C)C1CCC(Cc2ccc(Cl)cc2)C1(O)Cn1cncn1 (stereo not given) | inactive
59 | Nc1ccc(-c2ccc(N)c(Cl)c2)cc1Cl | inactive
60 | C=CC#N | inactive
61 | Oc1cccc2cccnc12 | inactive
62 | Clc1ccc(COC(Cn2ccnc2)c2ccc(Cl)cc2Cl)cc1 (stereo not given) | inactive
63 | Oc1ccc(-c2ccccc2)cc1 | inactive
64 | Cc1ccc(N)cc1Cl | inactive
65 | ClC1=C(Cl)[C@]2(Cl)[C@H]3[C@H]([C@H]4C=C[C@H]3C4)[C@@]1(Cl)C2(Cl)Cl | inactive
66 | COc1cc2c(cc1OC)[C@@]13CCN4CC5=CCO[C@H]6CC(=O)N2[C@H]1[C@H]6[C@H]5C[C@H]43 | inactive
67 | Nc1cccc2ccccc12 | inactive
68 | COc1ccc(C=O)cc1OC | inactive
69 | CC(C)OC(=O)Nc1ccccc1 | inactive
70 | CCCCOCCOC(C)=O | inactive
